Reference: the supplement of paper PMC7411640
Structures can show the parent of a compound that is named as a salt.

Test system: MDA-MB-468
Assay: phospho-S6 immunofluorescence (DAPI-normalised), per-plate z-score; higher = higher phospho-S6 signal (less pathway suppression)
Settings: 24 h
Protocol: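 GPCR-targeted compound library (MedChemExpress HY-L006) tested on MDA-MB-468 PTEN-null TNBC cells in 384-well plates at 0.1, 1 or 10 uM, combined with vehicle, GDC0941 450 nM or lapatinib 1 uM, for 24 h. Phospho-S6 (S240/244) immunofluorescence normalised to DAPI and expressed as a per-plate z-score; values are the mean of biological triplicates.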

Compound | phospho-S6 immunofluorescence (z-score) (co-treatment: GDC0941 450 nM) | phospho-S6 immunofluorescence (z-score) (co-treatment: lapatinib 1 uM) | phospho-S6 immunofluorescence (z-score) (co-treatment: vehicle)
OCC1OC(n2cnc3c(NCCc4ccccc4)ncnc32)C(O)C1O (centres undefined) [N6-(2-Phenylethyl)adenosine] (compound 10 µM) | 0.87 | 1.11 | 0.72
CCC(=O)NCC[C@@H]1CCc2ccc3c(c21)CCO3 [Ramelteon] (compound 10 µM) | -0.04 | -0.4 | 0.21
CC[C@H](C)[C@H](NC(=O)[C@H](Cc1ccc(O)cc1)NC(=O)[C@@H](NC(=O)[C@H](CCCNC(=N)N)NC(=O)[C@@H](N)CC(=O)O)C(C)C)C(=O)N[C@@H](Cc1c[nH]cn1)C(=O)N1CCC[C@H]1C(=O)O [Angiotensin (1-7)] (compound 10 µM) | 0.11 | 0.71 | -0.4
Nc1nccc(/C=C/c2ccccc2)n1 (compound 10 µM) | -1.32 | -0.81 | 0.3
COc1cc2nc(N3CCN(C(=O)c4ccco4)CC3)nc(N)c2cc1OC [Prazosin (hydrochloride)] (compound 10 µM) | 2.1 | 0.54 | 0.24
O=c1n(CCCN2CCN(c3cccc(Cl)c3)CC2)nc2ccccn12 [Trazodone (hydrochloride)] (compound 10 µM) | 0.41 | 0.08 | -0.51
CN1CCC[C@@H]1CCO[C@](C)(c1ccccc1)c1ccc(Cl)cc1 [Clemastine (fumarate)] (compound 10 µM) | 0.73 | -3.01 | 1.46
CNC(=C[N+](=O)[O-])NCCSCc1csc(CN(C)C)n1 [Nizatidine] (compound 10 µM) | -1.38 | 0.52 | 1.38
